Assay outcomes: PubChem, National Center for Advancing Translational Sciences (NCATS)
A selection: hits, their analogues and other compounds. The true share with any hit is near 10%.
SW480 rereplic – A quantitative high throughput screen for small molecules that induce DNA re-replication in SW480 colon adenocarcinoma cells | SW480 DNA re-replication, Hoechst DNA content imaging, 48 h | AID 624297, 2012 | actives 1.8% (n = 340,000) | Potency, µM (top dose mostly 46.1 µM), without a hit: top-dose re-replication activation, usual class: activators; note: % of control where 0% means no effect; nearly all actives have a fitted effect of over 55% in size
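Cells (250 per well) received 23 nL compound or DMSO by pin tool and were kept 48 hr at 37 C, 5% CO2. Nuclei were then stained with Hoechst for 40 min and scanned for DNA content.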
ELG1 DNA repair – qHTS screen for small molecules that inhibit ELG1-dependent DNA repair in human embryonic kidney (HEK293T) cells expressing luciferase-tagged ELG1; HEK293T ELG1-luciferase reporter, luminescence, 16 h; DNA damage induced by 5-fluorouridine; Potency, µM (top dose mostly 46.1 µM), inactives show top-dose activity change, negative = inhibition, hits mostly inhibitors; actives 2.3% (n = 330,000); AID 504467, 2011; note: % is set by controls: 0 for no effect and ±100 for the full control effect; nearly all actives have a fitted effect of over 55% in size
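Reporter activity after DNA damage by 5-fluorouridine is monitored. Compound-treated cells incubate 16 hr at 37 °C, then ONE-Glo is added for 30 min before luminescence reading.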
RORg inh – qHTS for inhibitors of ROR gamma transcriptional activity; AID 2551, 2010; Drosophila S2 Gal4-RORgamma UAS-luciferase reporter, 20 h; Potency, µM (top dose mostly 53.6 µM), without a hit: at the top dose activity change, negative = inhibition, hits mostly inhibitors; actives 5.4% (n = 310,000); Nuclear receptor ROR-gamma (Mus musculus), P51450; note: % is set by controls: 0 for no effect and ±100 for the full control effect; nearly all actives have a fitted effect of over 60% in size
Target sequence (P51450 whole entry, looked up, the tested form may be a part): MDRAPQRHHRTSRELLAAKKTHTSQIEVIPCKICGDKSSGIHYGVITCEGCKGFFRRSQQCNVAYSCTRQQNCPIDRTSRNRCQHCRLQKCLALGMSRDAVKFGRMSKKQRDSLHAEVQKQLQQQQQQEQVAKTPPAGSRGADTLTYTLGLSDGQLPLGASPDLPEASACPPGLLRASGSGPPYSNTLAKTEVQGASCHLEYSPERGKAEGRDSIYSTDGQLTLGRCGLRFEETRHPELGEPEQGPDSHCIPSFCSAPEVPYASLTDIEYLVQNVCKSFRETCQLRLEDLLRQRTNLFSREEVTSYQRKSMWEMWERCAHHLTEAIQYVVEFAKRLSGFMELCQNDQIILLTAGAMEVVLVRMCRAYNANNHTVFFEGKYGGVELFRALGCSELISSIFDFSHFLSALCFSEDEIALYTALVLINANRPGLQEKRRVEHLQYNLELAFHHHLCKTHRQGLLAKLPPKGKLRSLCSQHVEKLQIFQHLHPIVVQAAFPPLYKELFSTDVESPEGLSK
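Compounds are pin-transferred onto Drosophila Schneider cells expressing a copper-inducible Gal4–ROR gamma transactivation domain fusion. After 1 hr, copper sulfate is added to 700 uM final; luciferase is read 20 hr later.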
Gal4-VP16 FLuc – VP16 counterscreen qHTS for inhibitors of ROR gamma transcriptional activity; Drosophila S2 Gal4-VP16 UAS-luciferase, luminescence, 20 h; Potency, µM (doses to about 53.6 µM), for inactives: at the highest dose activity, negative = inhibition, hits mostly inhibitors; actives 3.5% (n = 310,000);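 note: Gal4-VP16 expression switched on by copper sulfate through the metallothionein promoter; % is set by controls: 0 for no effect and ±100 for the full control effect; nearly all actives have a fitted effect of over 50% in size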
MCF10A rereplic – A quantitative high throughput screen for small molecules that induce DNA re-replication in MCF 10a normal breast cells | Potency, µM (series often up to 46.1 µM), for the others: top-dose activity, positive = re-replication, hits mostly activators | AID 624296, 2012 | actives 2.9% (n = 350,000) | MCF 10A DNA re-replication, Hoechst nuclear intensity, 48 h; note: % of control where 0% means no effect; nearly all actives have a fitted effect of over 50% in size
Active calls of the source: *; ? = inconclusive; nt = not tested or not shown; [ ] = another dose, or the depositor's remark. Calls come from the whole dose curve; as a rule, active = well fitted curve in the direction sought with a large enough effect; inconclusive = small, poorly fitted or top-dose-only effect, or another doubt; inactive = no such curve, though single readings can be large; an effect the other way counts as inactive or inconclusive. Potency is the fitted concentration of half-maximal effect.

SMILES	SW480 rereplic	ELG1 DNA repair	RORg inh	Gal4-VP16 FLuc	MCF10A rereplic
O=c1c2ccccc2nc(/C=C/c2c[nH]c3ccccc23)n1CCO	16%	?	42%	17%	?
CN(Cc1c(C(=O)N/N=C/c2ccccc2)nnn1-c1nonc1N)c1ccccc1	1%	6%	-33%	3%	7%
S=C(N/N=C/c1ccco1)NC1CC2CCC1C2 (stereo not given)	-3%	?	0.56µM*	2.2µM*	-9%
CC(=O)N1CCN(C(=O)CNC(=O)c2cccs2)CC1	4%	7%	nt	nt	-1%
CCOC(=O)CSc1cc(-c2ccccc2)nc2ncnn12	-31%	?	-75%	11µM*	2.3µM*
Cc1c(N/N=C(\C#N)C(=O)c2ccccc2)c(=O)n(-c2ccccc2)n1C	?	?	16µM*	?	16%
CCn1c(SCC(=O)Nc2cccc(NC(=O)c3cccs3)c2)nnc1-c1ccncc1	0%	18µM*	36%	1%	2%
CCC(CC)C(=O)c1c[nH]c(C(=O)O)c1	?	-11%	-3%	-3%	1%
O=C(COc1ccc(S(=O)(=O)N2CCCCC2)cc1)NCC1CCCO1 (stereo not given)	3%	8%	1%	5%	4%
COc1ccc2cc3c(N)nn(C(=O)c4cccc(F)c4)c3nc2c1	?	0%	?	?	5%
O=C(O)C/C(=C\c1cccc(NC(=O)c2ccccc2Cl)c1)c1nc2ccccc2s1	21%	17%	-37%	6%	-1%
CC1=C(C(=O)Nc2ccccc2C)C(c2ccc(C)o2)n2c(s/c(=C/c3ccccc3)c2=O)=N1 (stereo not given)	4%	?	-3%	-10%	-21%
O=C(Nc1cccnc1)c1ccc(Cl)c(S(=O)(=O)N2CCc3ccccc32)c1	-3%	13µM*	6%	-17%	10%
CCn1c2nc(SCCN3CCOCC3)nnc2c2cc(C)cc(C)c21	-5%	-9%	-20%	-3%	14%
Cc1ccc(C)c(-n2c3nc(=O)n(C)c(=O)c-3cc3ccccc32)c1	1%	0%	43%	-2%	15µM*
CCOC(=O)/C(=N\Nc1ccc(Cl)cc1)c1csc(Nc2ccccc2)n1	?	0%	-3%	-11%	4µM*
Nc1ncnc2c1nc(N1CCCCC1)n2[C@@H]1O[C@@H]2COP(=O)(O)O[C@H]2[C@H]1O	nt	nt	4%	0%	nt
COc1ccc(-c2noc(CCCC(=O)O)n2)cc1	-5%	?	0.32µM*	0.35µM*	189%[0.0737 µM]
O=C(C1=C[C@H](c2ccc3c(c2)OCO3)C[C@H](OCc2ccc(CO)cc2)O1)N1CCN(Cc2ccc3c(c2)OCO3)CC1	-15%	16µM*	9%	-2%	7%
Nc1ccc(-c2nc3ccc(N)cc3o2)cc1	2%	?	?	11µM*	5%
S=C(NCc1ccccc1)NCc1ccccc1	21µM*	0%	?	-8%	?
Cc1ccccc1SCC(=O)OCC(=O)N(C)c1c(N)n(Cc2ccccc2)c(=O)[nH]c1=O	0%	10%	nt	nt	-1%
Cc1cc(C)cc(Oc2ccccc2/C=N\O)c1	0%	-15%	?	11µM*	3%
CC(=O)OC1CC2C(C)(C)C(=O)CC[C@]2(C)C2CC[C@@]3(C)C(c4ccoc4)OC(=O)C4OC43[C@]12C (stereo not given in full)	nt	nt	10%	13%	nt
CCc1ccc(NC(=O)CSC2=C(C#N)C(c3ccco3)C3=C(CCCC3=O)N2)cc1 (stereo not given)	?	?	23%	-3%	18µM*
SMILES	SW480 rereplic	ELG1 DNA repair	RORg inh	Gal4-VP16 FLuc	MCF10A rereplic
COc1cccc(/C=N/NC(=O)c2cnccn2)c1	-1%	?	-3%	-8%	-5%
O=C(COc1ccc(-c2nnc(N3CCCCC3)c3ccccc23)cc1)N1CCCCC1	10%	15µM*	?	?	?
CCCCC(=O)NC(c1ccccc1Cl)c1c(O)ccc2ccccc12 (stereo not given)	6%	-30%	?	-14%	11%
Cc1ccc(CN2CCN(Cc3cccc4c3OCO4)CC2CCO)cc1 (stereo not given)	-3%	2%	3%	-1%	-9%
O=C1C(Cl)=C(NCc2cccnc2)C(=O)c2ccccc21	?	21µM*	10µM*	?	?
CCc1c(O)nc(SCC(=O)Nc2cc(C)on2)n(-c2ccccc2)c1=O	-9%	1%	-4%	-2%	-4%
COC(=O)C1=CN(CCCN2CCCC2=O)C=C(C(=O)OC)C1c1ccccc1C(F)(F)F	18µM*	?	3%	-5%	13µM*
COc1ccc(OC2CCN(S(=O)(=O)c3ccc(F)cc3)CC2)cc1	3%	-28%	?	0%	18%
Cc1ccccc1OCC(=O)N/N=C/c1ccc([N+](=O)[O-])o1	1.2µM*	?	2.5µM*	11µM*	23µM*
COc1ccc(C(=O)/C=C/c2ccccc2)c(OC)c1	28%	?	?	-12%	?
CCOC(=O)c1ccccc1NC(=S)N1CCC(C)CC1	0%	-2%	13µM*	?	1%
CCCCCOc1ccc(Br)cc1CSC(=N)N	?	?	-75%	7.1µM*	?
CC(C)(C)CC(=O)NC(=S)Nc1ccccc1[N+](=O)[O-]	5%	10%	6.3µM*	?	0%
COc1ccc(NC(=O)CCC(=O)c2ccc(Cl)cc2)cn1	-14%	?	nt	nt	5%
c1csc(-c2cc(N3CCCCC3)c3ccccc3n2)c1	17%	-21%	-6%	-20%	21µM*
O=c1c2ccccc2nc(/C=C/c2ccc(O)cc2)n1CCc1ccccc1	?	23µM*	8%	?	23µM*
O=C(NCc1cccnc1)C1CCC(c2ccc(Cl)cc2)CC1 (stereo not given)	-17%	9.2µM*	5%	?	15%
Cc1nc2ccccc2n1CCCOc1ccccc1	3%	?	?	?	2%
O=C1OC(N2C(=O)CC[C@H]2C(=O)Nc2cccc(F)c2)c2ccccc21 (stereo not given in full)	4.1µM*	-5%	-5%	-2%	-57%
COc1ccc(NC(=O)c2cc3c(-c4ccc(OC)c(OC)c4)nn(C)c3s2)cc1OC	?	1.6µM*	-26%	-3%	18%
CC(=O)Nc1nc2ccccc2[nH]1	0%	-11%	-10%	17%	-4%
c1ccc(-n2cnc3cc(NCc4cccs4)ccc32)cc1	13µM*	?	?	-11%	?
O=C(CN(Cc1ccc(F)cc1)C(=O)CNS(=O)(=O)c1ccccc1)NCC1CCCO1 (stereo not given)	-5%	?	0%	-1%	1%
Cc1ccc(Nc2nc(-c3ccc(O)c(O)c3)cs2)nc1	?	?	13µM*	6.3µM*	?
COc1ccc(C(=O)Nc2ccc([N+](=O)[O-])cn2)c(OC)c1	0%	?	-12%	-25%	3%
